Experimental data reported in PubChem BioAssay AID449768 (Vanderbilt High Throughput Screening Facility, 2010).
Out of some 110,000 compounds screened, about 1,400 (1.3%) were called active. Shown is part of a subset that was picked to be rich in actives. Unmarked numbers belong to inactive results.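 How the source made its calls: active means Z score or B-score, a plate-position-corrected score, falls beyond the plate's 99.7% confidence bounds, in either direction; inactive means both scores lie inside the 99.7% bounds.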

The molecules below were run against Sodium-dependent dopamine transporter (Homo sapiens) (UniProt Q01959) (assay: modulators of human DAT uptake with cocaine – cell-based, LLC-PK1 hDAT, [14C]-dopamine uptake, MLSMR, cocaine antagonist project, primary screen (AID 449768;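 further: scored against the spread of the other compound wells on the same plate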)). Conditions: LLC-PK1 hDAT cells, [14C]-dopamine uptake with cocaine IC80; at 10 µM; actives deviate in either direction.
Sequence of Sodium-dependent dopamine transporter (Homo sapiens) (Q01959 whole entry, looked up): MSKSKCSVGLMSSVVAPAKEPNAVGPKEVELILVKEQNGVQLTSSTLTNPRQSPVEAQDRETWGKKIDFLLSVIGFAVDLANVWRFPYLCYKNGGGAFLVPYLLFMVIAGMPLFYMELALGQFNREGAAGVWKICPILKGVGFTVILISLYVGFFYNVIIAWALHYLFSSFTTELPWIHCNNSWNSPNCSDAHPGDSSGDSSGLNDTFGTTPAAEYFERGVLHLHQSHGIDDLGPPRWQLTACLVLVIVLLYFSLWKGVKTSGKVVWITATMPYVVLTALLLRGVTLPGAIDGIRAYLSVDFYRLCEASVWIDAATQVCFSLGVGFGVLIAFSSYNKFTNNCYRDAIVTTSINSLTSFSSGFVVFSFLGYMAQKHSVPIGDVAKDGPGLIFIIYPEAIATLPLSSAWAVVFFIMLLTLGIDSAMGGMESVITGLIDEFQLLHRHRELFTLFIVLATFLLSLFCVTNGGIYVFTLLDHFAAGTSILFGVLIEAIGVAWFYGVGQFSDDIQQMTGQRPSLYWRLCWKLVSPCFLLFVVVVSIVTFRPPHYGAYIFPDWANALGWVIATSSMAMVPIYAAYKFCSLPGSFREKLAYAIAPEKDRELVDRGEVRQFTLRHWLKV
O=C(NCc1ccccc1)c1onc(CSc2ccncc2)c1C(=O)NCc1ccccc1 was tested, and the B-score was -1.52. Cc1ccc(CNC(=O)c2ccc3c(c2)S(=O)(=O)c2ccccc2C3=O)cc1 showed a B-score of 0.00832. In the case of COc1cc2c(cc1OC)CN(C(=O)c1cc(=O)c3ccccc3o1)CC2, the B-score was 3.91 (active). With CC(C)C[C@H](CO)Nc1nc(N(C)c2cccc(Cl)c2)c2ncn(C(C)C)c2n1 the B-score was 2.72 (active). With COc1ccc2nc(NC(=O)c3ccc(Br)s3)sc2c1 the B-score was -2.65 (active). Molecule COc1ccccc1C1=CC(=O)CCC1 has a B-score of -0.483. Work on CCO[C@H]1OC(C(=O)N2CCN(Cc3ccccc3)CC2)=C[C@@H](c2cn(C(C)=O)c3ccccc23)[C@@H]1CCCO yielded a B-score of -0.181. C/C=C(/C)C(=O)O[C@@H]1c2cc3c(c4c2[C@@]2(CO4)C(=O)C(OC)=C(OC)C=C2C[C@@H](C)[C@H]1C)OCO3 gave a B-score of -0.0544. With CCCc1nc2c(C)cc(-c3nc4ccccc4n3C)cc2n1Cc1ccc(-c2ccccc2C(=O)O)cc1 the B-score was 3.87 (active). Molecule C[C@@H]1CC[C@]2(O[C@@H](CCO)C[C@H](O)[C@H]2O)O1 has a B-score of -0.347. In the case of COC(=O)c1ccc(C(=O)OC)c(NC(=S)N2CCCCC2)c1, the B-score was 0.301. CCCOc1ccc(C2C(C(=O)c3ccc(C)o3)=C(O)C(=O)N2CCCn2ccnc2)cc1 (stereo not given) gave a B-score of 0.735. CCCc1nnc(NC(=O)CN2C(=O)c3ccccc3S2(=O)=O)s1 was tested, and the B-score was -0.746. In the case of C#CCNC(=O)C1=C[C@@H](c2ccccc2)[C@H](CCCO)[C@@H](OCC)O1, the B-score was -0.204. With CCN1C(=O)N[C@@H](CCc2ccccc2)C(C(=O)OC)=C1C the B-score was 0.0945. Work on COc1cc(C(=O)Nc2nccs2)cc(OC)c1OC yielded a B-score of -0.0124. In the case of Fc1ccc(-c2ccc(-c3nn4c(-c5ccco5)nnc4s3)o2)cc1, the B-score was -8.2 (active). In the case of O=C1CC2(CCCC2)Oc2ccc(Cl)cc21, the B-score was 0.175. For CCS(=O)(=O)Nc1cc(C(=O)OC)ccc1C(=O)OC, the B-score was 6.13 (active). Work on COCOc1cc(O)c(C(=O)/C=C/c2ccc(OCOC)c(OCOC)c2)c(OCOC)c1 yielded a B-score of -0.154. Work on Cc1ccc(NC(=S)NCCN2CCOCC2)cc1 yielded a B-score of -0.206. Work on CC(C)NC(=O)NCCCCCCS(C)=O (stereo not given) yielded a B-score of 0.321. COc1ccc(N2C(=O)C3CCCN3C2c2cc(OC)c(OC)cc2OC)cc1 (stereo not given) gave a B-score of -1.27. Work on COc1cccc(/C=N/NC(=O)c2cccc([N+](=O)[O-])c2)c1OS(=O)(=O)c1ccc(C)cc1 yielded a B-score of -0.0993. c1ccc(-c2[nH]ncc2-c2nc3ccccc3[nH]2)cc1 gave a B-score of 0.018. In the case of Cc1c(C(=O)N2CCOCC2)[nH]c2ccc(OCc3ccccc3)cc12, the B-score was 2.65 (active). With COC(=O)c1c(C)cc(O)c(C)c1O the B-score was -0.00953. Cc1ccc(Cn2c(NC(=O)c3ccco3)nc3ccccc32)cc1 gave a B-score of -0.191. C#CCCOC(=O)N1C2=NC(C(=O)OC)=C(C(=O)OC)[C@@H]3N(C)c4ccc(OC)cc4[C@]23C[C@H]1C(=O)OC showed a B-score of -0.658. In the case of CCC1SC2=NCCN2C1(O)c1ccc(Cl)cc1 (stereo not given), the B-score was -5.92 (active). Cc1cccc(Nc2nc(NCCO)nc(N3CCCC3)n2)c1 gave a B-score of 1.01. CCO[C@@H]1OC(C(=O)NC2CC2)=C[C@H](C)[C@H]1CCCO showed a B-score of 0.173. CC(C)[C@@H]1NC(=O)c2cc([N+](=O)[O-])cc(I)c2NCCC[C@@H](C(=O)NC(CC(=O)O)C(N)=O)NC(=O)[C@H](CO)NC1=O (stereo not given in full) was tested, and the B-score was -0.454. Work on COc1ccc(S(=O)(=O)N2CCC(C(=O)N3CCc4ccccc4C3)CC2)cc1OC yielded a B-score of 0.19. Molecule COc1ccc(-c2nc3c(s2)CCc2onc(-c4ccc(Br)cc4)c2-3)cc1 has a B-score of -0.269. Molecule CCCOc1ccccc1C1CC(=O)Nc2cc3c(cc21)OCO3 (stereo not given) has a B-score of -1.06. In the case of Cc1ccc(/C=N/NC(=O)C(NC(=O)c2ccccc2)c2n[nH]c(=O)c3ccccc23)cc1 (stereo not given), the B-score was 5.41 (active). CC(=O)Nc1sc2c(c1C(c1cccc(F)c1)N1CCN(CCO)CC1)CCCC2 (stereo not given) gave a B-score of 0.298. Work on O=S(=O)(c1cccc(S(=O)(=O)N2CCC(n3nnc4ccccc43)CC2)c1)N1CCCCC1 yielded a B-score of 0.575. With Cc1nc(-c2ccccc2)sc1C1(C)CC(c2cccnc2)=NO1 (stereo not given) the B-score was 0.641. With COC(=O)CCCCCN1C(=O)NC(c2ccc(-c3ccccc3)cc2)C(C(=O)OCc2ccccc2)=C1C (stereo not given) the B-score was -5.33 (active). With O=C(CCCCCn1c(=O)[nH]c2ccccc2c1=O)NCCc1c[nH]c2ccccc12 the B-score was 0.015. With O=C(Nc1ccc2oc(-c3ccc4ccccc4c3)nc2c1)c1cccs1 the B-score was -1.07. COc1cccc(N2C(=O)C3CCCN3C2c2ccc(F)cc2)c1 (stereo not given) gave a B-score of -0.103. Work on CC(Sc1nc2c([nH]c3ccccc32)c(=O)n1C)c1ccccc1 (stereo not given) yielded a B-score of 0.73. CCOC(=O)CNC(=O)CSc1nnc(-c2cccc(OC)c2)n1CC gave a B-score of 0.102. Work on COc1ccccc1NC(=O)CSc1nnc(C)n1CC1CCCO1 (stereo not given) yielded a B-score of -0.675. In the case of C#Cc1ccc([C@@H]2C=C(C(=O)O)O[C@H](OCCCCO)C2)cc1, the B-score was -0.622. Molecule CC(NC(=O)Nc1ccccc1)C(c1cccs1)N1CCN(c2ccccc2)CC1 (stereo not given) has a B-score of -0.314. With O=C(O)CCSc1nnc(-c2ccccc2)n1-c1ccccc1 the B-score was -0.0697. In the case of O=C(CCN1C(=O)c2ccccc2C1=O)NCCN1CCOCC1, the B-score was -0.649. CCC(=O)Nc1cccc(C2=NOC3(C2)C[C@@H](C(N)=O)N(C(=O)c2cc([N+](=O)[O-])cc([N+](=O)[O-])c2C)C3)c1 (stereo not given in full) was tested, and the B-score was -0.0284. With CCO[C@@H]1OC(C(N)=O)=C[C@H](c2ccc(Br)cc2)[C@H]1CCCO the B-score was -0.185. With NC(=O)C[C@@H]1NC(=O)CNC(=O)c2cc([N+](=O)[O-])cc(I)c2NCCC(C(N)=O)NC1=O (stereo not given in full) the B-score was 0.453. For CC1=C(C(=O)OCc2ccccc2)C(c2ccc(C(F)(F)F)cc2)NC(=O)N1CCCCCC(=O)O (stereo not given), the B-score was 0.765.
